Tau fil binding – tau filament binding; P10636; recombinant tau filaments, thioflavin S fluorescence, 15 h; filaments grown with octadecylsulfate alongside compound; Potency, µM (top dose mostly 57.1 µM), without a hit: at the highest dose activity change, negative = inhibition; 71,000 compounds, 2% hits;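 also: potency is read from the fitted curve at half-maximal effect; % is scaled to controls: 0 for no effect and ±100 for the full control effect; actives lower thioflavin S fluorescence by blocking filaments or displacing dye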
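Recombinant tau protein (human, 1 uM final) plus 30 uM ODS in HEPES pH 7.4 with NaCl, DTT and thioflavine S. Compound present from the start; fluorescence at 510 nm after 15 h, 37 C.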
DNA Pol III inh – DNA polymerase III holoenzyme inhibition; 71,000 compounds, 0.25% hits; Potency, µM (highest dose often 57.1 µM), for inactives: at the top dose activity change, negative = inhibition; reconstituted DNA polymerase III holoenzyme replication, biochemical; also: potency is read from the fitted curve at half-maximal effect; % is scaled to controls: 0 for no effect and ±100 for the full control effect
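Reconstituted *E. coli* holoenzyme (0.35 nM Pol III, 1 nM beta, 154 nM SSB, 2 nM primase) was preincubated with compound for 15 min at RT. Synthesis on 1.4 nM ssM13Gori ran 35 min, then was stopped with PicoGreen/EDTA and read as dsDNA fluorescence.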
BRCT PPI green – blocks human BRCA1 BRCT binding to phosphopeptide, green readout. Potency, µM (top dose mostly 76.9 µM), inactives show at the top dose activity change, negative = inhibition, most hits filed as inhibitors. AID 875. 75,000 compounds, 0.05% hits. P38398. BRCA1 BRCT-phosphopeptide binding, green fluorescence polarization;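 also: potency is read from the fitted curve at half-maximal effect; plate controls were peptide without protein for full effect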
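Fluorescence polarization: His-tagged BRCT (~35 kDa BRCA1 C-terminus, 250 nM) bound to 100 nM fluorescein-labeled phosphorylated 10-aa BACH1 peptide, pH 7.3 phosphate buffer with DTT and Tween 20. Compounds incubated 12 min at room temperature; inhibition read as lowered polarization.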
TsaE inh – displaces an ADP probe from E. coli YjeE (TsaE). AID 605. P0AF67. purified YjeE enzyme, qHTS inhibition assay. Potency, µM. 71,000 compounds, 0.05% hits
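Fluorescence polarization of a BODIPY Texas Red–ADP probe (2 uM) bound to purified YjeE (10 uM) was read after 15 min room-temperature incubation with compounds. Loss of polarization marks inhibitors; ADP serves as titrated control.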
ALOX15 inhib – inhibitors of human 15-lipoxygenase (ALOX15). 74,000 compounds, 1.4% hits. purified 15hLO-1, xylenol orange hydroperoxide absorbance. P16050. Potency, µM (titrated, usually from 57.1 µM), inactives show top-dose activity change, negative = inhibition, hits mostly inhibitors; also: potency is read from the fitted curve at half-maximal effect; % is scaled to controls: 0 for no effect and ±100 for the full control effect; nearly all actives have a fitted effect of over 55% in size
Target sequence (P16050 whole entry, looked up): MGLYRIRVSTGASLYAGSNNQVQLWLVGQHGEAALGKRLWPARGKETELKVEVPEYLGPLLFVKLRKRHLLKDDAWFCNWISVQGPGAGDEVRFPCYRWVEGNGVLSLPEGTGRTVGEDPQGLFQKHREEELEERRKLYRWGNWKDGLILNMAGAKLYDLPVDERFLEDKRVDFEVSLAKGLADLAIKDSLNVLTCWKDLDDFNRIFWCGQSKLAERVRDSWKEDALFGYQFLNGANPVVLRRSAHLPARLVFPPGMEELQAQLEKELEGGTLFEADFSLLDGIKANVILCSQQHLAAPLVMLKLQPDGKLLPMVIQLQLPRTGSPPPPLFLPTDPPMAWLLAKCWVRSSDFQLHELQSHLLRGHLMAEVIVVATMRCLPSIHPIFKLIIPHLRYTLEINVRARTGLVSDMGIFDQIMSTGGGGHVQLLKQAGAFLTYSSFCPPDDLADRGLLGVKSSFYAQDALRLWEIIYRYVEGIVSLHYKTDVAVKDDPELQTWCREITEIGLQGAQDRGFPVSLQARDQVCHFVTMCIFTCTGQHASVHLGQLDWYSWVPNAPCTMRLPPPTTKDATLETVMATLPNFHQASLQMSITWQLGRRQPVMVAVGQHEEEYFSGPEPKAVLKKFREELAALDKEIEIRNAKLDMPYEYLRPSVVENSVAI
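Inhibition is scored from a chromogenic endpoint. After 15 min enzyme-compound contact, arachidonic acid (50 uM final) reacts 6 min with 40 nM 15hLO-1 at room temperature, then Fe-XO reagent is added for 30 min and absorbance ratio recorded.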
BRCT inh red – BRCT-phosphoprotein interaction inhibition (red fluorophore) | BRCT-phosphopeptide binding, red fluorescence polarization | Potency, µM (highest dose often 76.9 µM), inactives show at the top dose activity change, negative = inhibition, most hits filed as inhibitors | 75,000 compounds, 0.03% hits; also: % is scaled to controls: 0 for no effect and ±100 for the full control effect
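Fluorescence polarization: 100 nM His-tagged BRCA1 BRCT with 100 nM TAMRA-labelled phospho-BACH1 decapeptide, phosphate buffer pH 7.3 with 150 mM NaCl, DTT, 0.01% Tween 20; 12 min RT. Binding inhibition seen as FP decrease.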
* hit, by the source's call; ! = repeats disagree; [ ] = dose if it differs, or a comment. In the library only some 3.1% were active in any assay of this set; here they are far more common. Calls follow the shape of the dose curve; as a rule, active = well fitted curve in the direction sought with a large enough effect; inconclusive = small, poorly fitted or top-dose-only effect, or another doubt; inactive = no such curve, though single readings can be large; an effect the other way counts as inactive or inconclusive.

Results for CCCSc1nnc2nc3c(nn12)c1ccccc1n3C ?
Tau fil binding: 16µM*; DNA Pol III inh: -9%; BRCT PPI green: 44%; TsaE inh: inactive; ALOX15 inhib: 5%; BRCT inh red: 10%

Results for O=C(NCc1ccco1)c1cc2ccccc2o1 ?
Tau fil binding: 8%; DNA Pol III inh: -7%; BRCT PPI green: 3%; TsaE inh: inactive; ALOX15 inhib: 20µM*; BRCT inh red: 0%

How did CCC(C)[C@@H](C(=O)Nc1ccc2c(c1)OCO2)N1Cc2ccccc2C1=O (stereo partly drawn) do in these assays?
Tau fil binding: 25µM*; DNA Pol III inh: 0%; BRCT PPI green: -7%; TsaE inh: inactive; ALOX15 inhib: -15%; BRCT inh red: -1%

What do the screens show for `Fc1ccc(Nc2ncncc2-c2ccoc2)cc1`?
Tau fil binding: 17%; DNA Pol III inh: -5%; BRCT PPI green: 4%; TsaE inh: inactive; ALOX15 inhib: -5%; BRCT inh red: -2%

How did CCCn1c(-c2cccs2)nc2ccccc21 do in these assays?
Tau fil binding: 2%; DNA Pol III inh: 1%; BRCT PPI green: -1%; TsaE inh: inactive; ALOX15 inhib: -6%; BRCT inh red: 0%

Results for CN1[C@@H]2CC(OC(=O)[C@@H](CO)c3ccccc3)C[C@@H]1[C@H]1O[C@H]12 (stereo partly drawn) ?
Tau fil binding: 1%[11.4 µM]; DNA Pol III inh: -11%[11.4 µM]; BRCT PPI green: -3%[15.4 µM]; TsaE inh: inactive; ALOX15 inhib: 7%[11.4 µM]; BRCT inh red: 1%[15.4 µM]

What do the screens show for `CC(=O)Nc1cc(-c2ccccc2)ccc1O`?
Tau fil binding: 14%; DNA Pol III inh: 0%; BRCT PPI green: -2%; TsaE inh: inactive; ALOX15 inhib: -7%; BRCT inh red: -2%

Results for CC(=O)c1c(O)c(C)c(O)c2c1OC1=CC(=O)[C@H](C(C)=O)C(=O)[C@]12C ?
Tau fil binding: inconclusive; DNA Pol III inh: -2%; TsaE inh: inactive

How did O=C1CC(Nc2ccc(N3CCOCC3)cc2)C(=O)N1c1ccccc1F (stereo not drawn) do in these assays?
Tau fil binding: -12%; DNA Pol III inh: -7%; BRCT PPI green: -1%; TsaE inh: inactive; ALOX15 inhib: 20µM*; BRCT inh red: -1%

What do the screens show for `COc1cc(C2c3c(oc4cc(C)c(C)cc4c3=O)C(=O)N2c2cc(C)ccn2)ccc1O` (stereo not drawn)?
Tau fil binding: 5µM*; DNA Pol III inh: -8%; BRCT PPI green: 0%; TsaE inh: inactive; ALOX15 inhib: -6%; BRCT inh red: -1%

How did Nc1ccccc1N=Nc1c(S(=O)(=O)O)cc2cc(S(=O)(=O)O)cc(O)c2c1O do in these assays?
Tau fil binding: -15%[11.4 µM]; DNA Pol III inh: 2.5µM*; BRCT PPI green: -1%[15.4 µM]; TsaE inh: inactive; ALOX15 inhib: 6%[11.4 µM]; BRCT inh red: -1%[15.4 µM]

Results for COc1ccc(-c2coc3cc(O)ccc3c2=O)cc1 ?
Tau fil binding: 32µM*; DNA Pol III inh: -29%; BRCT PPI green: 0%; TsaE inh: inactive; ALOX15 inhib: 3%[25.6 µM]; BRCT inh red: 2%

How did N#Cc1sc2nc(-c3ccccc3)cc(-c3ccco3)c2c1N do in these assays?
Tau fil binding: 2.5µM*; DNA Pol III inh: -2%; BRCT PPI green: -3%; TsaE inh: inactive; ALOX15 inhib: 4µM*; BRCT inh red: -10%

What do the screens show for `CCN1C(C)=C(C(=O)OC)C(c2ccccc2)N2C(=O)[C@@]3(C(=O)OC)O[C@@]12C1C(=O)N(c2ccccc2)C(=O)C13` (stereo partly drawn)?
BRCT PPI green: -1%[15.4 µM]; ALOX15 inhib: 1%[11.4 µM]; BRCT inh red: -3%[15.4 µM]

What do the screens show for `COc1cccc(Cn2c(=O)c(-c3cccc(Cl)c3)nc3cncnc32)c1`?
Tau fil binding: 20µM*; DNA Pol III inh: -10%; BRCT PPI green: 4%; TsaE inh: inactive; ALOX15 inhib: inconclusive; BRCT inh red: -1%

What do the screens show for `NC(=O)c1cc(Br)cc2c3c([nH]c12)CCCC3`?
Tau fil binding: inactive; DNA Pol III inh: -2%; BRCT PPI green: -5%; TsaE inh: inactive; ALOX15 inhib: 7.9µM*; BRCT inh red: -1%

Results for Cc1[nH]n(-c2ccccc2)c(=O)c1-c1ccccc1 ?
Tau fil binding: -4%; DNA Pol III inh: -4%; BRCT PPI green: -1%; TsaE inh: inactive; ALOX15 inhib: 4µM*; BRCT inh red: 0%

What do the screens show for `CS(=O)(=O)N1CCC2(CCCN(Cc3ccc(C#N)cc3)C2)CC1`?
Tau fil binding: 10%; DNA Pol III inh: 7%; BRCT PPI green: -2%; TsaE inh: inactive; ALOX15 inhib: -1%; BRCT inh red: -1%

Results for CN(C)CCCCNC(=O)c1ccc(-n2c(=O)c(=O)[nH]c3ccccc32)cc1 ?
BRCT PPI green: -3%; ALOX15 inhib: -4%; BRCT inh red: -4%

How did CCC1=C2CC[C@H]3C(=O)N(c4ccccc4)C(=O)[C@H]3[C@H]2[C@@]2(Cc3ccccc3)C(=NCC3CC3)OC(=O)N2C1=O do in these assays?
BRCT PPI green: -3%; BRCT inh red: 0%

What do the screens show for `CCCSc1nc(C)c(-c2csc(C(C#N)=C3CCCC3)n2)cc1C#N`?
Tau fil binding: 16µM*; DNA Pol III inh: -2%; BRCT PPI green: 2%; TsaE inh: inactive; ALOX15 inhib: inconclusive; BRCT inh red: -3%

How did O=c1cc(-c2ccccc2)oc2cc(O)c(O)cc12 do in these assays?
BRCT PPI green: 0%[3.08 µM]; ALOX15 inhib: 16µM*; BRCT inh red: 1%

How did COc1cc(C(=O)Nc2ccc(N(C)C)cc2)cc(OC)c1OC do in these assays?
Tau fil binding: 10µM*; DNA Pol III inh: -5%; BRCT PPI green: -2%; TsaE inh: inactive; ALOX15 inhib: -9%; BRCT inh red: 1%

Results for O=C(Nc1ccc2nc(-c3ccco3)c(-c3ccco3)nc2c1)N1CCCCCC1 ?
Tau fil binding: 1.3µM*; DNA Pol III inh: 16µM*; BRCT PPI green: -22%; TsaE inh: inactive; ALOX15 inhib: 5µM*; BRCT inh red: inconclusive

What do the screens show for `Cc1c2cnccc2c(C)c2c1c1ccccc1n2CCOC(=O)c1ccccc1`?
Tau fil binding: 15%[11.4 µM]; DNA Pol III inh: -7%[11.4 µM]; BRCT PPI green: -1%[15.4 µM]; TsaE inh: inactive; ALOX15 inhib: 8%[11.4 µM]; BRCT inh red: 0%[15.4 µM]

Results for Clc1ccc(-c2nc3nc4ccccc4nc3n2Cc2ccco2)cc1 ?
Tau fil binding: inconclusive; DNA Pol III inh: 2%; BRCT PPI green: -2%; TsaE inh: inactive; ALOX15 inhib: -3%; BRCT inh red: 0%

Results for O=c1c[n+](CCCC[n+]2cc(=O)o[nH]2)[nH]o1 ?
Tau fil binding: 6%[11.4 µM]; DNA Pol III inh: -4%[11.4 µM]; BRCT PPI green: -2%[15.4 µM]; TsaE inh: inactive; ALOX15 inhib: -2%[11.4 µM]; BRCT inh red: 1%[15.4 µM]

Bioassay records deposited in PubChem BioAssay by National Center for Advancing Translational Sciences (NCATS).
